Activity calls are given as the source filed them.
What was measured:
[1] = small molecules captured by biotinylated probe aFSTL3 – biochemical, small-molecule microarray, fluorescence 635/667, stem cell growth factor project, primary screen (AID 1064); conditions: higher = more signal;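 also: measures binding of the biotinylated anti-FSTL3 antibody to printed compounds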
[2] = binders from COS7 lysate, DM2A8 probe, primary screen, torsin A project, cell lysate, small-molecule microarray, fluorescence 635/667 (AID 1065); conditions: higher = more signal, COS7 lysate expressing mutant human TOR1A
[3] = small molecules captured by biotinylated probe aFGF2 – biochemical, small-molecule microarray, fluorescence 635/667, stem cell growth factor project, primary screen (AID 1067); conditions: higher = more signal;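 also: measures binding of biotinylated aFGF2 protein to printed compounds on slides; z-score merges feature fluorescence and signal-to-noise across triplicate slides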
[4] = small molecules captured by biotinylated probe aFGF10 – biochemical, small-molecule microarray, fluorescence 635/667, stem cell growth factor project, primary screen (AID 1071); conditions: higher = more signal;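 also: score merges 667 nm spot intensity and signal to noise from triplicate slides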
[5] = biological target: Neurogenic locus notch homolog protein 2 (Homo sapiens) (UniProt Q04721); assay: small molecules binding Notch2 protein – biochemical, small-molecule microarray, 635 nm fluorescence, stem cell growth factors, primary screen (AID 1073); conditions: higher = more signal
[6] = biological target: Pro-neuregulin-1, membrane-bound isoform (Homo sapiens) (UniProt Q02297); assay: small molecules binding neuregulin-1 protein – biochemical, small-molecule microarray, fluorescence 635/667, psychiatric disease protein project, primary screen (AID 1075); conditions: NRG1 binding, 635 nm fluorescence, higher = more signal;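 also: score combines 667 nm spot fluorescence with signal to noise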
[7] = test system: Neuregulin-1 EGF-like domain; assay: small molecules binding NRG1 EGF domain – biochemical, small-molecule microarray, 635 nm fluorescence, primary screen (AID 1081); conditions: higher = more signal;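 also: binding of the protein to compounds printed on small-molecule microarray slides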
[8] = FRG1 expression reporter modulators in myotubes – cell-based, C2C12 myotubes, firefly/Renilla luciferase, luminescence, FRG1 inhibition for FSHD, primary screen (AID 1084); conditions: FRG1 promoter luciferase, higher = more signal, called active from +8 up or from −8 down
[9] = small molecules captured by biotinylated probe aFST – biochemical, small-molecule microarray, fluorescence 635/667, stem cell growth factor project, primary screen (AID 1086); conditions: higher = more signal;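 also: score merges 667 nm fluorescence with signal-to-noise of each printed compound spot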
[10] = binders of probe aHhip on microarray, primary screen, stem cell growth factor project, biochemical, small-molecule microarray, fluorescence 635/667 (AID 1087); conditions: higher = more signal;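 also: score merges spot fluorescence at 667nm with spot signal to noise ratio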
[11] = test system: PRMT1 (protein arginine N-methyltransferase 1); assay: small molecules binding arginine methyltransferase PRMT1 – biochemical, small-molecule microarray, 635 nm fluorescence, primary screen (AID 1088); conditions: higher = more signal;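 also: binding of Prmt1 protein to compounds spotted on small-molecule microarray slides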
[12] = growth effects on S. cerevisiae YJM789 – YJM789 clinical isolate, OD600, 24 h, basal, primary screen (AID 1089); conditions: higher = more signal, called active from +8 up or from −8 down;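 also: growth of clinical yeast isolate S. cerevisiae YJM 789 seeded 1000 cells per well; test concentration not given here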
[13] = S. pombe growth modifiers, basal conditions – strain 972, OD600, 24 h, no modulator, primary screen (AID 1090);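 also: basal condition with compound alone and no growth modifier present; test concentration not given here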; conditions: S. pombe 972 growth, higher = more signal, called active from +8 up or from −8 down
[14] = budding yeast growth modifiers under rapamycin – strain BY4716, OD600, 96 h, primary screen (AID 1091); also: test concentration not given here; conditions: S. cerevisiae BY4716 + rapamycin, higher = more signal, called active from +8 up or from −8 down
[15] = biological target: Torsin-1A-interacting protein 2 (Homo sapiens) (UniProt Q8NFQ8); assay: small molecules binding lysate-expressed LULL1 – cell lysate, human LULL1 lysate, 635/667 nm fluorescence, primary screen (AID 1092); conditions: small-molecule microarray, hLULL1 lysate binding, 635 nm fluorescence; higher = more signal;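 also: probe is lysate of COS7 cells overexpressing human LULL1; score merges per-feature 667 nm fluorescence with signal-to-noise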
[16] = optical density change of DRC41 E. coli – strain DRC41, OD650, 24 h, E. coli filamentation project, primary screen (AID 1093);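 also: MC1000 strain lacking acrAB efflux and sulA so SOS filamentation is blocked; test concentration not given here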; conditions: E. coli DRC41 growth, higher = more signal, called active from +8 up or from −8 down
[17] = probe aLefty2 binding to arrayed compounds – biochemical, biotinylated probe, 635/667 nm fluorescence, primary screen (AID 1094); conditions: small-molecule microarray, higher = more signal;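 also: score merges spot fluorescence near 667 nm with spot signal-to-noise ratio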
[18] = test system: Noggin (protein binding on small-molecule microarray); assay: small molecules binding Noggin protein – biochemical, 635/667 nm fluorescence, primary screen (AID 1095); conditions: 635 nm fluorescence, higher = more signal;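 also: score merges 667 nm feature fluorescence with signal to noise over triplicate slides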
[19] = biological target: Neurogenic locus notch homolog protein 3 (Homo sapiens) (UniProt Q9UM47); assay: small molecules binding NOTCH3 protein – biochemical, 635/667 nm fluorescence, primary screen (AID 1096); conditions: small-molecule microarray, 635 nm fluorescence, higher = more signal
[20] = probe aEGFR binding to arrayed compounds – biochemical, biotinylated probe, 635/667 nm fluorescence, primary screen (AID 1097); conditions: small-molecule microarray, higher = more signal;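 also: probe is a biotinylated anti-EGFR antibody binding compounds printed on slides; score combines fluorescence near 667 nm and signal to noise of each spot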

Sequence of Torsin-1A-interacting protein 2 (Homo sapiens) (Q8NFQ8 whole entry, looked up): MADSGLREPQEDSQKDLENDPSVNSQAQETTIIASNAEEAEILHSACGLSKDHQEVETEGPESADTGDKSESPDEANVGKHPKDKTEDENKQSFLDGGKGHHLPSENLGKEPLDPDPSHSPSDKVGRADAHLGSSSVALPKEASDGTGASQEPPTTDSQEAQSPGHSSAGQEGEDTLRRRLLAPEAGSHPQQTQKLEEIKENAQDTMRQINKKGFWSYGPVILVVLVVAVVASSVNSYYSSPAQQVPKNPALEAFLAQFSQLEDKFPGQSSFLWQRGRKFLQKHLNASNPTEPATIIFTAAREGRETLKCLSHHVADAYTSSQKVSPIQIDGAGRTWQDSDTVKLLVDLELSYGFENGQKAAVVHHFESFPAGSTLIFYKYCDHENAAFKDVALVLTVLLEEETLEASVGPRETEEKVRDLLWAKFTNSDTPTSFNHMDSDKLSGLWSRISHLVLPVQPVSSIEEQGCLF
Sequence of Neurogenic locus notch homolog protein 2 (Homo sapiens) (Q04721 whole entry, looked up, canonical isoform): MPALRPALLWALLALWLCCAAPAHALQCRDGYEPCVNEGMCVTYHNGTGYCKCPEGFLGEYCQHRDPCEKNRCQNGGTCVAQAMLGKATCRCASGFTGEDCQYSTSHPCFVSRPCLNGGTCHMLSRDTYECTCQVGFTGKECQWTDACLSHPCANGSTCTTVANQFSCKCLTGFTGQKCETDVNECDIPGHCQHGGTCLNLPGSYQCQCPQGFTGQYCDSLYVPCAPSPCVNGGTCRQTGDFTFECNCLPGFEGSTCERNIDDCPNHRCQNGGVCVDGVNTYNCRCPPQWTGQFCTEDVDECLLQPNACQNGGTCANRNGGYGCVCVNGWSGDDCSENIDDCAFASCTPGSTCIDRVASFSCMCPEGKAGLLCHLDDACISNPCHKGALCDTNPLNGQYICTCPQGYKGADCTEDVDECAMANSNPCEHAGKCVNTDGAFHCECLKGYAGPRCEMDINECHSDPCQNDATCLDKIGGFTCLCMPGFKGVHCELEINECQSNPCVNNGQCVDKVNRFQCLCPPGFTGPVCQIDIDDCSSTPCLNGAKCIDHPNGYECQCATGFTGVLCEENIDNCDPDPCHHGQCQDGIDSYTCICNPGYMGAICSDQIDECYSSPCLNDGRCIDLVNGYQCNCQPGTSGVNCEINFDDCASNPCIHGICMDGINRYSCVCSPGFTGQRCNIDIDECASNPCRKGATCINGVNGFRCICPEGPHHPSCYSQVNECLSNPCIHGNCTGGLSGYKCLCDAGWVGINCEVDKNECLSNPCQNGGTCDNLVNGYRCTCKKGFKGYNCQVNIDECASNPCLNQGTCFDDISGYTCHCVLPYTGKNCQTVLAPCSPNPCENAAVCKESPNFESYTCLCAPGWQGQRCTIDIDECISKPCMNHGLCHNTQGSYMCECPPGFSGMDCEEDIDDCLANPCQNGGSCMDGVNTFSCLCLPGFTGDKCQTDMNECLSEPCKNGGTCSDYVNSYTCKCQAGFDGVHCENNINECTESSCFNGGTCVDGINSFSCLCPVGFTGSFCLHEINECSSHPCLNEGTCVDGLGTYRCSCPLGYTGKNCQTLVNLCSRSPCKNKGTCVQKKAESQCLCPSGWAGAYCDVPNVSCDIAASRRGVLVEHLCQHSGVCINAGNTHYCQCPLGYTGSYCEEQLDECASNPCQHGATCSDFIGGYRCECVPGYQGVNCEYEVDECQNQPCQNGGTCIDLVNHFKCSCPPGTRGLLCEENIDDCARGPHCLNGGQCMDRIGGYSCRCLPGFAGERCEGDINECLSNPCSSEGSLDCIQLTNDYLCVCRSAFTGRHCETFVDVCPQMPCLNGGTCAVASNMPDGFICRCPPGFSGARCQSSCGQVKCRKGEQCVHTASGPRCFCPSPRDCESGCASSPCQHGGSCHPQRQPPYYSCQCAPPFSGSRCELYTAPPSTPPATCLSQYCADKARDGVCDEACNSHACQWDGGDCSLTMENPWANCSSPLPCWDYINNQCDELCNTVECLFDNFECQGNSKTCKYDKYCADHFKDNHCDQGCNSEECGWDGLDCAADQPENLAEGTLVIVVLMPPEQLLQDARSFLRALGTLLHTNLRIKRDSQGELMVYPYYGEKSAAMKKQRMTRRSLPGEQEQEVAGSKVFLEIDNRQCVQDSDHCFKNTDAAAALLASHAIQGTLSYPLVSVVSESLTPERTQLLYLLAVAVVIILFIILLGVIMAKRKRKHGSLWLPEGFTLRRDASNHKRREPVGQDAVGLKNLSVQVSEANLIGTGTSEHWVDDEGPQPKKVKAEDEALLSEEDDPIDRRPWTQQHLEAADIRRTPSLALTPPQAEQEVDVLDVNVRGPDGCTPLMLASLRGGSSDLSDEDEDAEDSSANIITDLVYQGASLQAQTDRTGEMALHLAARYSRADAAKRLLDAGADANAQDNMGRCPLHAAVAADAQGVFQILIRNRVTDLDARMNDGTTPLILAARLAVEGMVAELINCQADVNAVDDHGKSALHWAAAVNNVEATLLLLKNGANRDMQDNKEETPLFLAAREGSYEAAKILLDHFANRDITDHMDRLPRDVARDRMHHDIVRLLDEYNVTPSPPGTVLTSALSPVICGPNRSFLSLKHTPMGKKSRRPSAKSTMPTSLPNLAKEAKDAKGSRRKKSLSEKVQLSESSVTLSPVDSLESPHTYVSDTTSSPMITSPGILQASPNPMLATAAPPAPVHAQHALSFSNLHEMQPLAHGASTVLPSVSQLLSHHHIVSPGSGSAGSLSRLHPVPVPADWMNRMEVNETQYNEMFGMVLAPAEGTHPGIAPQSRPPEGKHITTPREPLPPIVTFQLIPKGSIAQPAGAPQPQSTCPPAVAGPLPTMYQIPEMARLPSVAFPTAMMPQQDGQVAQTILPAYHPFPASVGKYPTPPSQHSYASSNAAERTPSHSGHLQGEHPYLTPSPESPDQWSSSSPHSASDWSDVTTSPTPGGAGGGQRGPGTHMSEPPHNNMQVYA
Sequence of Pro-neuregulin-1, membrane-bound isoform (Homo sapiens) (Q02297 whole entry, looked up, the tested form may be a part, canonical isoform): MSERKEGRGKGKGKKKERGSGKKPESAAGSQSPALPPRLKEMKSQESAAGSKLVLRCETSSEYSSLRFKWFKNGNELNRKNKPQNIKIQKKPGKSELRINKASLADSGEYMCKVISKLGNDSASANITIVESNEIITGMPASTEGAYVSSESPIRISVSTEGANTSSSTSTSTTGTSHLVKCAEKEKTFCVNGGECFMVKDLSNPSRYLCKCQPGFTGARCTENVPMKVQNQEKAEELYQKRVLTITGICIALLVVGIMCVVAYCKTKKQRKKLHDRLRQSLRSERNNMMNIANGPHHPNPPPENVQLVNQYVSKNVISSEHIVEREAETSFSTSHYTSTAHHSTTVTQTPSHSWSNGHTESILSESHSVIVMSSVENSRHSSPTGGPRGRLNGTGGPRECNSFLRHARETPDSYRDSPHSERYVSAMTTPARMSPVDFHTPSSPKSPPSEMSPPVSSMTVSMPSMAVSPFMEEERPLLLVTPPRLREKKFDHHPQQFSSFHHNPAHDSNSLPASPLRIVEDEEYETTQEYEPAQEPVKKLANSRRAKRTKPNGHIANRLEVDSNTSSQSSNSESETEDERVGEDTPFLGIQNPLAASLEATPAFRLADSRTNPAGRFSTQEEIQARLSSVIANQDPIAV

Structure (SMILES)	composite z-score [1]	composite z-score [2]	composite z-score [3]	composite z-score [4]	composite z-score [5]	composite z-score [6]	composite z-score [7]	z-score [8]	composite z-score [9]	composite z-score [10]	composite z-score [11]	z-score [12]	z-score [13]	z-score [14]	composite z-score [15]	z-score [16]	composite z-score [17]	composite z-score [18]	composite z-score [19]	composite z-score [20]
CCOC1=C2C(CN(S(=O)(=O)c3ccc(C)cc3)C2c2ccc(C)cc2)C2C(=O)N(c3ccccc3)C(=O)C2C1 (stereo not given)	-0.208	-0.155	-0.0074	0.347	1.25	0.752	1.03	-0.62 (inactive)	0.585	-0.0618	0.952	0.218 (inactive)	1.86 (inactive)	0.852 (inactive)	1.96	0.0696 (inactive)	-0.0515	0.257	0.875	0.0414
COC(=O)c1c(CC[C@@H](CO)NC(=O)N[C@H](Cn2cc(Cc3ccccc3)nn2)C(C)C)oc(C(C)=O)c1C(=O)OC	-0.234	0.128	-0.119	1.09	0.0441	0.0567	1.06	0.82 (inactive)	0.059	-0.236	1.08	-0.178 (inactive)	-0.787 (inactive)	0.158 (inactive)	1.08	0.918 (inactive)	-0.166	0.493	0.39	-0.145
O=C(NCC(F)(F)F)[C@@H]1c2ccccc2C(=O)N(C2CCCCC2)[C@H]1c1ccc(CO)cc1	-0.176	-0.527	-0.116	0.0931	0.154	1.61	0.611	-1.46 (inactive)	0.249	0.0505	0.311	0.936 (inactive)	0.372 (inactive)	0.963 (inactive)	1.76	0.674 (inactive)	-0.117	0.276	0.254	-0.0987
CCOC(=O)C[C@H]1[C@H](OC(=O)Cc2ccc3c(c2)OCO3)[C@@H](NC(=O)c2ccc(-c3ccccc3)cc2)c2cc(OCCCO)ccc2N1C(=O)Cc1ccc(OC)cc1	-0.429	0.816	-0.0636	0.412	0.819	0.337	0.269	-3.25 (inactive)	0.339	-0.415	0.81	-1.32 (inactive)	-1.09 (inactive)	0.105 (inactive)	0.826	1.09 (inactive)	0.0163	0.185	0.921	0.0881
COc1ccc(COC2OC[C@]3(C)[C@H]4C5=C(CN3C(=O)OC(C)(C)C)[C@H](C)C(CO)C(CO)C5CC[C@@H]24)cc1 (stereo not given in full)	0.262	1.27	-0.0832	0.424	1.65	1.02	0.982	2.67 (inactive)	1.98	-0.069	0.482	0.677 (inactive)	0.805 (inactive)	0.502 (inactive)	3.27	-1.76 (inactive)	0.341	0.277	1.06	0.0699
O=C1C2C=CC(C(O)c3c(F)cccc3Cl)N(Nc3ccccc3)C2C(=O)N1c1ccccc1 (stereo not given)	-0.0072	-0.0274	0.0363	0.354	1.7	1.86	1.25	-3.84 (inactive)	1.09	-0.359	1.56	0.269 (inactive)	0.211 (inactive)	0.395 (inactive)	3.43	0.063 (inactive)	0.0313	0.461	1.04	-0.0251
C#CCNC(=O)[C@H](Cc1ccccc1)NC(=O)CCC(=O)O	-0.0733	-0.267	-0.158	-0.704	-1.46	-0.592	-0.33	0.338 (inactive)	1.03	-0.0994	-1.17	-0.136 (inactive)	0.396 (inactive)	0.0017 (inactive)	-0.906	-0.361 (inactive)	-0.198	-0.88	-0.502	-0.238
C=CC[C@@]1(C(N)=O)N=C(c2ccc(OCCCO)cc2)O[C@@H]1c1ccccc1CN=[N+]=[N-]	0.626	-0.41	-0.0193	0.291	0.77	2.17	1.41	2.94 (inactive)	1.19	0.0053	0.867	-0.884 (inactive)	-0.398 (inactive)	-0.512 (inactive)	3.77	0.0086 (inactive)	0.444	0.174	0.638	0.0651
CCC(CC)C(O)C1C=CC2C(=O)N(C)C(=O)C2N1Nc1ccccc1 (stereo not given)	0.53	0.219	0.117	0.258	1.47	1.47	0.816	1.97 (inactive)	0.876	-0.134	1.02	-0.0298 (inactive)	-0.575 (inactive)	0.0024 (inactive)	3.07	0.103 (inactive)	-0.0321	-0.0929	1.06	-0.0828
COC(=O)[C@@]1(Cc2ccc(F)cc2)[C@H]2c3cc(C(=O)N(C)C)n(Cc4ccc(S(C)(=O)=O)cc4)c3C[C@H]2CN1C(=O)c1ccccc1	0.244	0.657	0.209	0.629	1.41	1.79	1.19	0.0659 (inactive)	0.198	0.0274	-0.213	0.304 (inactive)	1.21 (inactive)	0.147 (inactive)	2.23	0.321 (inactive)	0.124	-0.139	0.49	-0.0045
